# Data: the supplement of paper PMC3334620
# Whole data set: some 33,000 sequences, median “E-score (-0.5 to 0.5)” near -0.041, cut for the highest 2% near 0.37. Many of the other results were omitted from the sample, so the highest values are more common in it than they were.
# Biological target: T1, Ecm22 (UniProt Q05958)
# T1 sequence: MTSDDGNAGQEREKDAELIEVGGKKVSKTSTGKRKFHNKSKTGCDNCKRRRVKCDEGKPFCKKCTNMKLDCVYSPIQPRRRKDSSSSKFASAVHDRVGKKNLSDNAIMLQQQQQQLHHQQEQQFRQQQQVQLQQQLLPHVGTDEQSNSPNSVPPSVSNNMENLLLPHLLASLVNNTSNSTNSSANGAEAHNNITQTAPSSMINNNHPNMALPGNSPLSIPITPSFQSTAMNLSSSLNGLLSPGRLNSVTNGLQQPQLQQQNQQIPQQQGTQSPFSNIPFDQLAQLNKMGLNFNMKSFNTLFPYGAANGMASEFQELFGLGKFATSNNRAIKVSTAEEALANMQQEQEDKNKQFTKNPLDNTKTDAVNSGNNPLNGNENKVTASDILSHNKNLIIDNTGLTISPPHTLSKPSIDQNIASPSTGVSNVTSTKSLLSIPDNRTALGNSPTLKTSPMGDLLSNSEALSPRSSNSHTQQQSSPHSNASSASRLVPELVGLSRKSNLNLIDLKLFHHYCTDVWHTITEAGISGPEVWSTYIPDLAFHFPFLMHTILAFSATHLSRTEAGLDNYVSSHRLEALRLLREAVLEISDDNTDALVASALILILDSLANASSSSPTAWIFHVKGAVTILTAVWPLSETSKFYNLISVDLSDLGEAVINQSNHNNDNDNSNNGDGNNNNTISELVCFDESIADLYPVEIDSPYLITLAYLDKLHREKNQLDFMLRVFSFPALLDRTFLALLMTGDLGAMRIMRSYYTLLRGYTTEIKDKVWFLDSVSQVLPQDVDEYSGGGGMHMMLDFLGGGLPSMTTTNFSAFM
# Test: PBM E-score (8-mer binding enrichment) (E-score (-0.5 to 0.5)); higher = stronger / more preferred TF binding
# Conditions: protein concentration: 200 nM; construct: GST-full length
# Outline: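 Each ungapped eight-base word and its reverse complement, pooled, received an E-score from the Universal PBM Analysis Suite. Underlying scans, normalised with masliner, recorded fluorescent anti-GST bound to GST-tagged yeast transcription factors. These were applied at about 100-200 nM to universal all-10-mer Agilent arrays double-stranded by primer extension.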
row,Sequence,PBM E-score
1,AGGTCTAT,0.0387
2,GCGTATAA,0.394
3,TAAGTGCA,0.0499
4,CACGAGCC,0.143
5,CGTACGAC,0.444
6,CACGGTAC,0.113
7,CGACAAAG,0.192
8,CGACCTCG,0.183
9,AAACGATG,0.439
10,GTGTACGA,0.481
11,TAGTCCGA,0.123
12,ATTGCGCG,0.148
13,ACGATACT,0.313
14,AGTATAAC,0.0917
15,CGAACGAG,0.428
16,CCGTTCCC,0.464
17,ATCGTGGG,-0.0631
18,CCGTTAAA,0.278
19,GCTCTAAA,-0.144
20,GAGCCACA,-0.0887
21,ATCATACA,0.0909
22,CAGTACGG,0.27
23,CCTTGGCG,-0.159
24,CACGAGAC,0.0819
25,TGCGCAAA,-0.077

row,Sequence,PBM E-score
1,CGTTCATA,0.386
2,GCACGGTA,-0.0289
3,AGTTCGTG,0.189
4,CTGTATAC,0.207
5,CTCACGAA,0.128
6,GACCCGGA,-0.17
7,ACAATGGA,-0.0436
8,CGTTAAGC,0.4
9,AGCGTTTG,0.031
10,AAGTCGTC,0.139
11,ACTCGTTC,0.466
12,CCTGTACA,-0.174
13,CACGTCCG,-0.21
14,CGTTTGGC,0.394
15,ACGGGTTA,0.217
16,ACGTTTAG,0.33
17,CTGCGAGC,0.0428
18,CTCGTTGC,0.445
19,GACGAACA,0.0113
20,CACTCGGA,0.198
21,ACTCCGTG,-0.233
22,CGGACGTA,0.205
23,ACTCGTTA,0.348
24,TCCGAAGA,0.0982
25,ACTTTTAT,-0.217

row,Sequence,PBM E-score
1,CGTATATA,0.444
2,CCAAGACA,-0.257
3,AATCGTTA,0.269
4,CGCACCAC,0.0793
5,CTAACCGC,0.0805
6,ACTTCGTC,0.00917
7,CGTATGTC,0.342
8,ACAGTAAT,-0.0196
9,CCAGGTCC,-0.192
10,ACGAGGAT,0.387
11,CTCGTATC,0.478
12,CGTAAAGA,0.389
13,ACGGAACC,0.218
14,ACCGTCGC,0.278
15,GGGGACCA,-0.259
16,CACGAAGA,0.226
17,TAACGACA,0.352
18,CTACGAGC,0.413
19,GCGGTTAA,-0.0219
20,AACGACGC,0.448
21,AAGCCCAG,-0.109
22,AGTCAATG,-0.0767
23,GACCCTCC,0.00379
24,GCCGTACA,0.371
25,CGTATAAA,0.477

row,Sequence,PBM E-score
1,GCCCGTAA,0.221
2,CTTTCGCA,0.00706
3,TTACGCAA,0.115
4,GGCTACGA,0.424
5,GCCTGCGC,-0.272
6,ATCGAGGA,0.115
7,CTTCGTAA,0.413
8,CCATCGAA,-0.136
9,ATCGTTCA,0.402
10,TTCAAGAA,0.0932
11,GGTTACCA,0.0711
12,AGTGTTGA,-0.109
13,CTAAGCGC,0.0189
14,CTACGGAC,-0.07
15,ACCGTAAC,0.231
16,TAAAGCGA,0.213
17,AAGTCGTA,0.433
18,ACGACGCA,0.412
19,AACGACGG,0.444
20,GTCTCGAA,-0.00716
21,GTCGCTGA,-0.073
22,GGCGTACA,0.16
23,AGCTCAAC,-0.0198
24,ACAATAAT,-0.0625
25,CGGGTTAC,0.231

row,Sequence,PBM E-score
1,CGAGCACA,0.225
2,ACGAGCGG,0.386
3,ACGGTACT,0.0921
4,AGGTCTGC,-0.195
5,ACTGGTAA,0.0597
6,AACGGTAA,0.267
7,GAACCCGC,0.0274
8,TAGTGGCA,-0.179
9,CCATATCC,-0.0494
10,TCGTAAAA,0.476
11,TCTTTACA,-0.132
12,GGACGAAA,0.108
13,ACTCGTCC,-0.139
14,AACGTACA,0.204
15,CCGAGGTA,0.176
16,GACGACAC,-0.0609
17,ACGAAATA,0.381
18,AGTCGTTC,0.425
19,CAGGGGAA,-0.0465
20,AGTATGAA,0.0349
21,TACGAGCA,0.467
22,AGAACGTG,-0.0515
23,GGTACTAA,0.0853
24,TCGTAAGA,0.407
25,CGGCTCAC,-0.0852

row,Sequence,PBM E-score
1,CGTAGCGA,0.382
2,AGCACCAT,-0.122
3,CGCTAAGA,0.149
4,GCTCGCTA,0.31
5,CGTGTGTC,0.0878
6,CTGACGCA,-0.319
7,CCTAAGTA,0.0729
8,AACGAAGT,0.419
9,AAAAACAG,-0.0439
10,CATGCAAC,0.0872
11,ACCGTAGA,0.0719
12,AACGACAC,0.421
13,CACGAGCG,0.201
14,CGGCGCAG,-0.0964
15,CGTACCAG,0.397
16,CGCGTATA,0.403
17,GAAAAAGC,-0.00535
18,AGGAGCTA,-0.138
19,AGCCGGAA,-0.0725
20,TACGAAAA,0.423
21,ATAGCCCC,-0.223
22,AAAGCTGT,-0.108
23,CGATCTAC,0.184
24,CCGAGGCG,0.0444
25,ATGCAAGG,-0.193

row,Sequence,PBM E-score
1,GCAGGTCC,0.0428
2,CACGACCA,0.0103
3,CCGGGTAC,0.291
4,AAATACGC,0.194
5,ACGGTCAA,0.297
6,AACTGCAT,-0.00243
7,ATCGAATA,0.138
8,TAACGAAA,0.296
9,ACTCGTGC,0.0518
10,GGTCGCAC,0.228
11,CCGAACCA,-0.0831
12,AGGACCAT,0.00977
13,TCGTAGAA,0.384
14,GTTAGACA,-0.137
15,TGTATACA,0.0967
16,CCGTCGTC,0.0655
17,ACGACCAC,0.35
18,CCGAGCCA,0.138
19,ATCGACTG,0.076
20,ACGTTATG,0.163
21,GACGACCC,-0.108
22,TGAACGAA,0.434
23,CGCAACGA,0.448
